# Results reported in PubChem BioAssay (NCI).
# This is part of a sample that, as a whole, favours compounds with a hit. Of some 83,000 tested, about 20% had one in any assay.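 A percent growth of 40 corresponds to 60% growth inhibition; 0 means no net growth; -100 means all cells died. Active threshold: below 10.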 Values without a mark were called inactive. Calls of active or inactive are those of the source.
# Tested on: NCI-H23 lung
# Assay: NCI-60 one-dose screen, 48 h (100 = growth as untreated, 0 = no growth, -100 = all killed)
# Details: 10 µM unless noted
row,Structure (SMILES),growth
1,C=C1CC[C@@H]2C(C)(C)[C@H](O)CC[C@@]2(C)[C@@H]1COc1ccc2ccc(=O)oc2c1,40.7%
2,COc1cc2ncnc(Nc3ccc(S(=O)(=O)Nc4nccs4)cc3)c2cc1OCCCN1CCCC1,99.8%
3,Cc1cc(O)c(=O)cc2c1C[C@H]1CC(C)(C)/C=C/C[C@]3(C)Oc4cc(=O)c(O)cc(C)c4C[C@H]3C[C@H](O)[C@@]1(C)O2,-16.7% (active)
4,COc1ccc2[nH]cc(-c3nonc3-c3c[nH]c4ccc(Br)cc34)c2c1,54.1%
5,COc1cc2c(c(OC)c1OC)C(=O)CC(c1cccc(C(=O)Nc3ccccc3Br)c1)O2 (configuration not stated),102%
6,NS(=O)(=O)c1ccc(C(=O)N=Nc2c(O)[nH]c3ccc(Cl)cc23)cc1,98.3%
7,CCCN(CCSSCCNc1nc(N(C)O)nc(N(C)O)n1)c1nc(N(C)O)nc(N(C)O)n1,84%

# Tested on: NCI-H226 lung
# Assay: as above
# Details: 10 µM unless noted
row,Structure (SMILES),growth
1,CC/C(=C(\c1ccc(Cl)cc1)c1ccc(OCCN2CCCCC2)cc1)c1ccc(O)cc1,78.6%
2,CCOC(=O)c1[nH]cc2c1CCc1sc(Nc3ccccn3)nc1-2,57.2%
3,COc1cc(-c2ccc(-c3ccc(C(=N)N)cc3)s2)cc(OC)c1OC,82.5%
4,CN(C)c1ccc([C@@H](C(=O)Nc2cccc([N+](=O)[O-])c2)N(C(=O)c2cc3ccccc3[nH]2)c2cccc([N+](=O)[O-])c2)cc1,97.5%
5,Cc1cccc(NC(=O)N/C(N)=N/c2nc3ccccc3s2)c1,53.7%
6,CN(C)c1ccc(/C=N\NC(=O)c2ccc3nc(-c4ccc(Cl)cc4)[nH]c3c2)cc1,93.1%
7,C=C1SC(=Nc2ccccc2Cl)N(C(=O)c2sc3ccccc3c2Cl)C1(C)C,77.1%
8,CC[C@@H](C(=O)[C@@H](C)[C@@H](O)[C@H](C)[C@@H]1O[C@@H]([C@@H](CC)C(=O)ONC(=O)c2ccccc2O)CC[C@@H]1C)C1O[C@]2(C=CC(=O)[C@]3(CC[C@@](C)([C@H]4CC[C@](O)(CC)[C@H](C)O4)O3)O2)[C@H](C)C[C@@H]1C (some centres not stated),52.7%
9,Cc1ccc(NC(=O)c2cc3ccccc3cc2O)c(C)c1,86.6%
10,CCN(CC)CCOc1ccc2c(-c3ccccc3)c(-c3ccc(OC)cc3)c(=O)oc2c1,85.2%
11,CCOC(=O)C1=C(CC(O)c2ccc(OC)cc2OC)NC(=O)NC1c1ccccc1 (configuration not stated),100%
12,COc1nc(/C=C\Nc2ccc3c(c2)OCCOCCOCCOCCO3)nc(OC)n1,103%
13,Cc1c(O)cc(-c2cnc(N/N=C/c3ccccc3)s2)c(O)c1C,92.4%
14,CCCCO[C@@H]1C=C2[C@H]3CC(C)(C)C(=O)C[C@]3(C(=O)O[C@@H]3O[C@H](CO[C@@H]4O[C@H](CO)[C@@H](OC5OC(C)C(O)C(O)C5O)[C@H](O)[C@H]4O)[C@@H](O)[C@H](O)[C@H]3O)CC[C@@]2(C)[C@]2(C)CC[C@H]3C(C)(C)C(=O)CC[C@]3(C)[C@@H]12 (some centres not stated),45.6%
15,O=CN1N=C(c2cccc(Nc3ccnc4cc(Cl)ccc34)c2)CC1c1ccc(Cl)cc1 (configuration not stated),59.4%
16,CCCCCCCCn1ccc2cc(NC(=O)CN3CCN(c4cc(C)nc(Cl)n4)CC3)ccc21,82.2%
17,O=C1Nc2ccccc2/C1=N/N1C(=O)CN(CCCl)C1=O,95.1%
18,CCOc1ccc(/C=C/C(=O)c2cccc(OCCCOc3cccc(C(=O)/C=C/c4ccc(OCC)cc4)c3)c2)cc1,73.8%
19,C=C1C(=O)O[C@H]2[C@H]1CC/C(COC(=O)NCc1ccc(Cn3c(=O)sn(-c4ccc(I)cc4)c3=O)cc1)=C\CC[C@@]1(C)O[C@@H]21,89.6%
20,O=C1/C(=C/c2c[nH]c(=O)[nH]c2=O)SC(=S)N1Cc1ccccc1,102%
21,Nc1nc(N(Cc2ccccc2)c2ccccc2)c2cn[nH]c2n1,98.3%
22,CC(C)NS(=O)(=O)/N=C1\NC(=O)NC1=C(Cl)Cl,95.3%
23,COc1cc2c(cc1OCCCN1CCN(C(=S)SCCC(C#N)(c3ccccc3)c3ccccc3)CC1)N=C[C@@H]1CCCN1C2=O,-55.8% (active)
24,O=c1cc(CP(=O)(O)O)c2cc(O)c(-c3ccccc3)cc2o1,101%
25,O=S(=O)(Nc1ccc2ccccc2c1)c1ccc(-c2cnc(C3CC3)o2)cc1,62.1%
